Measured values: PubChem BioAssay (NCATS)
Records with an inconclusive call do not appear. Entries that show only a call come without a potency. Unmarked numbers belong to inactive results. The source made the active and inactive calls. Calls come from the whole dose curve; as a rule, active = well fitted curve in the direction sought with a large enough effect; inconclusive = small, poorly fitted or top-dose-only effect, or another doubt; inactive = no such curve, though single readings can be large; an effect the other way counts as inactive or inconclusive.

How the values were obtained:
[1] = Panc-1005 Cancer Cell Toxicity qHTS against the NCATS CANVASS Library (AID 1347349); note: nearly all actives have a fitted effect of over 60% in size; note: potency is the fitted concentration of half-maximal effect
In short: (§1)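 Per well, 1000 cells; exposure 72 h with compound at 11 final concentrations; readout CellTiter-Glo luminescence.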

[2] = SW1088 Cancer Cell Toxicity qHTS against the NCATS CANVASS Library (AID 1347350); note: nearly all actives have a fitted effect of over 75% in size; note: potency is the fitted concentration of half-maximal effect
In short: as §1

[3] = COV-362 Cancer Cell Toxicity qHTS against the NCATS CANVASS Library (AID 1347352); note: potency is the fitted concentration of half-maximal effect
In short: (§2)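 qHTS cytotoxicity: compounds tested in 11 concentrations on 1000 seeded cells per well over 72 h; bortezomib served as control; signal from CellTiter-Glo luminescence.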

[4] = A2780 Cisplatin Sensitive Ovarian Cancer Cell Toxicity qHTS against the NCATS CANVASS Library (AID 1347353); note: nearly all actives have a fitted effect of over 60% in size; note: potency is the fitted concentration of half-maximal effect
In short: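 Seventy-two-hour exposure of cisplatin-sensitive A2780 ovarian cells to an 11-concentration qHTS series; cytotoxicity is inferred from loss of ATPLite luminescence. Bortezomib titration served as positive control.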

[5] = UWB1.289-WTBRCA1 Cancer Cell Toxicity qHTS against the NCATS CANVASS Library (AID 1347354)
In short: as §2

[6] = test system: NAD(P)H diaphorase (Clostridium kluyveri); test: Diaphorse counterscreen qHTS: Assay Interference Panel against the NCATS CANVASS Library (AID 1347362)
In short: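 Clostridium kluyveri diaphorase in PBS with 0.01% Tween-20 was preincubated 15 min at room temperature in the dark with compounds (11-point series). Resorufin fluorescence (ex 525/20, em 598/25) was read 5 min after adding resazurin/NADH.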

[7] = KB-8-5-11 Cancer Cell Toxicity qHTS against the NCATS CANVASS Library (AID 1347364); note: nearly all actives have a fitted effect of over 75% in size; note: potency is the fitted concentration of half-maximal effect
In short: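 Natural products were titrated in 11 points onto KB-8-5-11 cells, 500 per well, and cytotoxicity was scored from CellTiter-Glo luminescence after 72 hr culture.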

[8] = G06 Cancer Cell Toxicity qHTS against the NCATS CANVASS Library (AID 1347368); note: nearly all actives have a fitted effect of over 60% in size; note: potency is the fitted concentration of half-maximal effect
In short: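 Cytotoxicity toward canine glioma G06 cells is scored from cellular ATP via luminescence after 72 hr compound exposure at 500 cells/well.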

[9] = qHTS for Hypoxia signaling pathway (HIF-1) agonists against the NCATS CANVASS Library (AID 1347375)
In short: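 Inducers of HIF-1 signaling were detected in ME-180 cells bearing an HRE-driven beta-lactamase reporter after 17 h compound exposure. Activity came from CCF4-AM FRET emission ratio (460/530 nm) in qHTS format.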

[10] = DH5-alpha competent E. coli microbial cell viability qHTS against the NCATS CANVASS Library (AID 1347377); settings: outcome: dose series up to 46.1 µM unless noted
In short: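 Cell viability of competent DH5-alpha E. coli is scored from ATP content by luminescence. Cells sit overnight at 37C with compound across an 11-point concentration series.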

[11] = qHTS for H2AX Agonists against the NCATS CANVASS Library (AID 1347378);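 note: phospho-H2AX S139 level in CHO-K1 lysates by TR-FRET emission ratio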; note: potency is the fitted concentration of half-maximal effect
In short: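 Signal is the 665/620 nm emission ratio from europium cryptate and d2 antibody pair, rising with S139-phosphorylated H2AX. CHO-K1 cells saw test agents for 3 hr at 37C; detection ran 24 hr at room temperature.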

[12] = qHTS for Inflammasome Signaling Inhibitors: IL-1-beta AlphaLISA screen against the NCATS CANVASS Library (AID 1347379);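 note: human THP-1 cells primed with LPS then triggered with ATP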;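 for potency: secreted IL-1B measured as AlphaLISA emission at 615 nm; potency is the fitted concentration of half-maximal effect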
In short: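 Human THP-1 cells were pretreated 1 hr at 37 °C with compounds (up to 57.5 uM final), then stimulated with LPS (250 ng/mL final) and ATP (1.25 mM final). Secreted IL-1B was read by AlphaLISA after 16 hr.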

[13] = Cytotoxicity qHTS for assessment of Hepg2 cells membrane integrity screened against the NCATS CANVASS Library (AID 1347387)
In short: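 Fluorescence proportional to lysed-cell number, from LDH leaking out of HepG2 cells exposed 5 hr at 37C to 0.59 nM - 46 uM compound (11-point qHTS), is measured after 10 min with CytoTox-ONE.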

[14] = qHTS assay for small molecule disruptors of mitochondrial membrane potential screened against the NCATS CANVASS Library (AID 1347389); note: series mostly up to about 46 µM; nearly all actives have a fitted effect of over 60% in size
In short: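 Compounds tested in 11-point qHTS series on HepG2 cells for 1 hr; membrane-potential dye added for 30 min at 37C. Lower red-to-green ratio indicates loss of potential.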

[15] = Secretion counterscreen for inhibitors of the SERCaMP assay screened against the NCATS CANVASS Library (AID 1347390);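 note: light from luciferase secreted into medium read as a measure of general secretion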; note: potency is the fitted concentration of half-maximal effect
In short: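 Natural products are titrated in an 11-point series up to 77 uM onto SH-SY5Y-GLuc STOP cells for 20 h. Secreted reporter activity is measured as coelenterazine-driven luminescence, with Brefeldin A on each plate.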

[16] = qHTS for activators of Nrf2/ARE signaling pathway screened against the NCATS CANVASS Library (AID 1347391); note: nearly all actives have a fitted effect of over 60% in size; note: potency is the fitted concentration of half-maximal effect
In short: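 Cells carrying an ARE-driven beta-lactamase reporter (HepG2 background) are dosed for 16 h, then stained with CCF4. Cell viability in the same wells is measured by CellTiter-Glo luminescence.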

[17] = qHTS for activators of dead-cell proteases activity screened against the NCATS CANVASS Library (AID 1347392);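 note: luminescence from protease leaking out of membrane-damaged cells cleaving impermeant substrate; rising signal means more cytotoxicity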
In short: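 HepG2 cells (2000/well) attached 18 h at 37C, then exposed 5 h to compounds (11-point qHTS). Dead-cell protease activity read as luminescence from cell-impermeant AAF-aminoluciferin substrate after 15 min at room temperature.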

[18] = qHTS for inhibitors of ER calcium dysfunction: SERCaMP assay screened against the NCATS CANVASS Library (AID 1347393); note: nearly all actives have a fitted effect of over 40% in size; note: potency is the fitted concentration of half-maximal effect
In short: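 qHTS in SH-SY5Y reporter cells: 16 h compound pretreatment, 4 h thapsigargin, then secreted Gaussia luciferase measured by luminescence.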

[19] = Vero-766 cells viability qHTS against the NCATS CANVASS Library: Counterscreen for Zika virus inhibition assay (AID 1347394); note: nearly all actives have a fitted effect of over 60% in size; note: potency is the fitted concentration of half-maximal effect
In short: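 Counterscreen for toxicity: Vero 766 cells exposed 72 h to an 11-point compound series, viability by CellTiter-Glo.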

[20] = qHTS for inhibitors of Wild type Zika virus screened against the NCATS CANVASS Library (AID 1347396);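 note: ATP luminescence of surviving cells so rescue from viral cell killing; series mostly up to about 46 µM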
In short: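 Using ATP-based luminescence (CellTiter Glo), this screen scores rescue of Vero 766 cells from wild-type Zika killing at 72 h post-infection. Compounds are tested in a concentration series.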

Row | Structure (SMILES) | Potency [1] | Potency [2] | Potency [3] | Potency [4] | Potency [5] | Potency [6] | Potency [7] | Potency [8] | Potency [9] | outcome [10] | Potency [11] | Potency [12] | outcome [13] | Potency [14] | Potency [15] | Potency [16] | Potency [17] | Potency [18] | Potency [19] | Potency [20]
1 | O=Cc1ccc2n1C[C@@]1(OC2)O[C@H](CO)[C@@H](O)[C@@H]1O | inactive | inactive | inactive | inactive | inactive | inactive | inactive | inactive | inactive | inactive | inactive | inactive | inactive | inactive | inactive | inactive | inactive | inactive | inactive | inactive
2 | CO[C@@H]1[C@H](O)[C@@H](C)O[C@@H](OC[C@@H]2C(C)OC(=O)/C=C/[C@H](C)C(O[C@@H]3O[C@H](C)CC4(OC(=O)O[C@@H]4C)C3O)[C@@H](C)CC(C)C(=O)CC[C@H]3OC23)[C@@H]1OC (stereo not given in full) | inactive | inactive | inactive | inactive | inactive | inactive | inactive | – | inactive | inactive | inactive | inactive | inactive | inactive | inactive | – | inactive | – | inactive | inactive
3 | C=C(NC(=O)c1csc(-c2nc3c(cc2O)-c2nc(cs2)C(=O)NC(C(C)O)C(=O)N/C(=C(\C)O)c2nc(cs2)C(=O)NC2c4nc(cs4)C(=O)NC(COC(=O)c4c5c6c(cccc6n4O)COC(=O)[C@@H](OC4C[C@](C)(O)[C@H](N(C)C)[C@H](C)O4)C2OC5)c2nc-3cs2)n1)C(N)=O (stereo not given in full) | inactive | inactive | inactive | inactive | inactive | inactive | inactive | – | – | inactive | inactive | inactive | inactive | – | – | inactive | inactive | – | inactive | inactive
4 | Oc1ccc(C2c3c(O)cc(O)cc3[C@@H]3C(c4ccc(O)cc4)c4c(O)cc(O)cc4[C@H]23)cc1 (stereo not given in full) | – | inactive | inactive | – | inactive | inactive | inactive | inactive | inactive | inactive | inactive | inactive | inactive | – | inactive | inactive | inactive | inactive | inactive | inactive
5 | C/C=C/c1cc(OC)c2c(c1)[C@@H](C)[C@H](c1ccc(O)c(OC)c1)O2 | inactive | inactive | inactive | inactive | inactive | inactive | inactive | – | inactive | inactive | inactive | inactive | inactive | inactive | inactive | – | inactive | 24300 nM (active) | inactive | inactive
6 | C[C@@H]1C(=O)[C@]23CC[C@H]1C[C@]21O[C@H]2C(C)(C)C=CC(=O)[C@@]23COC1=O | inactive | inactive | inactive | inactive | inactive | inactive | inactive | inactive | inactive | inactive | inactive | inactive | inactive | inactive | inactive | – | inactive | – | inactive | inactive
7 | C[C@@]12C[C@@H](C[C@H]3C(=O)O[C@@H](c4ccoc4)[C@H](OC(=O)c4ccccc4)[C@@H]31)OC2=O | inactive | inactive | inactive | inactive | inactive | inactive | inactive | inactive | inactive | inactive | inactive | inactive | inactive | inactive | inactive | inactive | inactive | inactive | – | inactive
8 | C/C=C/C=C/C1(O)C2C=C3C(=O)CC45C(=O)C(O)=C(C)C(=O)C4C1C1(C(=O)C(O)=C(C)C(=O)C351)C2C (stereo not given) | inactive | inactive | inactive | inactive | inactive | inactive | inactive | inactive | inactive | inactive | inactive | inactive | inactive | inactive | inactive | inactive | inactive | inactive | inactive | inactive
9 | CN1C(=O)[C@]23SS[C@@]1(C)C(=O)N2[C@H]1Nc2ccccc2[C@]1(c1c[nH]c2ccccc12)[C@@H]3O | 668 nM (active) | 237 nM (active) | 941 nM (active) | 132 nM (active) | – | – | 2350 nM (active) | 296 nM (active) | inactive | inactive | 21700 nM (active) | 1530 nM (active) | inactive | – | 1720 nM (active) | 1860 nM (active) | inactive | inactive | 6600 nM (active) | –
10 | C[C@@H](O)[C@H]1OC(=O)C=C2[C@]3(C)[C@H]4[C@H](OC(=O)[C@@]4(C)[C@@H](O)[C@H]4O[C@H]43)[C@H]3O[C@@]231 | 2110 nM (active) | – | 1880 nM (active) | 833 nM (active) | – | inactive | 1480 nM (active) | 1480 nM (active) | inactive | inactive | – | 12200 nM (active) | inactive | inactive | 3840 nM (active) | – | inactive | inactive | 9330 nM (active) | –
11 | CC1(C)CCC[C@]2(C)[C@@H]1CC[C@@]13C[C@@H](CC[C@H]12)C(C)(O)C3 (stereo not given in full) | inactive | inactive | inactive | inactive | inactive | inactive | inactive | inactive | inactive | inactive | inactive | inactive | inactive | inactive | inactive | inactive | inactive | inactive | inactive | inactive
